Tests used:
Experiment in all cases: DAPPL (digital affinity profiling via proximity ligation, sequencing); 10 mM Tris-HCl pH 7.5, 50 mM NaCl, 1 mM DTT, 4% glycerol, room temperature, 30 min; GST-TFs on glutathione beads, 16-mer random dsDNA library, 0.1% formaldehyde crosslink after washing; high values mean tight binding
Conditions in all cases: protein: recombinant; tags: N-terminal GST; dsDNA, one strand shown
FLI1 = target: T1, FLI1 (Homo sapiens, UniProt Q01543 1-452)
T1 sequence: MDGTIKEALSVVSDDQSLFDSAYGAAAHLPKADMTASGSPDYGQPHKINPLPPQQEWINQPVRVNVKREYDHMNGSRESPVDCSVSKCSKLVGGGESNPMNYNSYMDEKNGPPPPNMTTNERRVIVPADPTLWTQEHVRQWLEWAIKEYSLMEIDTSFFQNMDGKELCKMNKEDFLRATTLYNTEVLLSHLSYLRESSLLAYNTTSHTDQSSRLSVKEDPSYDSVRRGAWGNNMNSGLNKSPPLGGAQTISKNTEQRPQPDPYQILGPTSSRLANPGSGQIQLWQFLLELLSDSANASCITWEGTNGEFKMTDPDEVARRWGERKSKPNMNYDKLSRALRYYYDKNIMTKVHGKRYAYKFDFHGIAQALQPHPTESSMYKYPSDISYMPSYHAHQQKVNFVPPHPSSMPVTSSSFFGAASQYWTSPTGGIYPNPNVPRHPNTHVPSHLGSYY
Procedure, shortened: (§1)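 Binding signal is given per hexamer as its read frequency for a factor divided by its frequency in the tag-only sample. GST-fused human transcription factors were expressed in yeast, captured on glutathione beads, barcoded with DNA and pooled with that sample, then incubated with 200 nmole of a 16-mer random double-stranded DNA library in Tris/NaCl/DTT/glycerol buffer for 30 min at room temperature. The pools were then washed, crosslinked, proximity-ligated, amplified by PCR and sequenced on an Illumina NextSeq500.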

ELK1 = target: T2, ELK1 (Homo sapiens, UniProt P19419 1-428)
T2 sequence: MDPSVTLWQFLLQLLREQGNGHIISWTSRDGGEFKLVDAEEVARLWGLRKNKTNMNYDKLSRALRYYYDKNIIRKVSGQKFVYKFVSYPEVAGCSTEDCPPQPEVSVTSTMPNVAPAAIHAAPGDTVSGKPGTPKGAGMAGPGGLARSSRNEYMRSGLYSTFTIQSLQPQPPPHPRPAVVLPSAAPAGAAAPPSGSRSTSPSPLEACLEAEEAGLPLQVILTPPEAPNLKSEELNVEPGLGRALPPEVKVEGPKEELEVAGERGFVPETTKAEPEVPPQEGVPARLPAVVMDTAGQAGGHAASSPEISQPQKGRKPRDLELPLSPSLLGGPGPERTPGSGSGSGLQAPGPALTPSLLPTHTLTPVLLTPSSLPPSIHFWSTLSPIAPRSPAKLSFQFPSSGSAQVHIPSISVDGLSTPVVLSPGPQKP
Procedure, shortened: as §1

GABPA = target: T3, GABPA (Homo sapiens, UniProt Q06546 1-454)
T3 sequence: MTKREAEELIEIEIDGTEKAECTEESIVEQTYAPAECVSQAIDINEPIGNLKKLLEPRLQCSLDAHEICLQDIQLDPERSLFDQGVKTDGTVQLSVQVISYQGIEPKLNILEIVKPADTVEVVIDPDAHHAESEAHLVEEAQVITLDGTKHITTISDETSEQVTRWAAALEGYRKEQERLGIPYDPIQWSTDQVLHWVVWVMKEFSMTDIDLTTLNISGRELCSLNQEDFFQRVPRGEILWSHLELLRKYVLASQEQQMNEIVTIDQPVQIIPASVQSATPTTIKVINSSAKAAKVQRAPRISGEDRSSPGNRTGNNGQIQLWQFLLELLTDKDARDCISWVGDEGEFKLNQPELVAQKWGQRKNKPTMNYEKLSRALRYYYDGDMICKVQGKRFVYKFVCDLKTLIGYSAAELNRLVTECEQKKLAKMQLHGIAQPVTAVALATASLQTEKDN
Procedure, shortened: as §1

ERG = target: T4, ERG (Homo sapiens, UniProt P11308 1-479)
T4 sequence: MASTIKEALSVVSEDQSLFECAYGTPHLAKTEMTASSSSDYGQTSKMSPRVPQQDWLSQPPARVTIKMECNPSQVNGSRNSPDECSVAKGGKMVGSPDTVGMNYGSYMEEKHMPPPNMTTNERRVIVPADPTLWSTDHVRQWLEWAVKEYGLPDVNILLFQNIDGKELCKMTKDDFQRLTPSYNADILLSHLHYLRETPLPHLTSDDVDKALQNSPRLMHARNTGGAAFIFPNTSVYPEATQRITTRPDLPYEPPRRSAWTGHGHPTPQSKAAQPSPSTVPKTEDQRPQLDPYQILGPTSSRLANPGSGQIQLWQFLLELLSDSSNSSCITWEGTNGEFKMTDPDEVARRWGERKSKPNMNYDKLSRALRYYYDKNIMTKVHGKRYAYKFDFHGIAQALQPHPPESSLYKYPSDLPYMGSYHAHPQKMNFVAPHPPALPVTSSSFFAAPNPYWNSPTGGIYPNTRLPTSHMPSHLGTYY
Procedure, shortened: as §1

ELF1 = ELF1 (Homo sapiens, UniProt P32519 1-619)
ELF1, sequence (P32519 whole entry): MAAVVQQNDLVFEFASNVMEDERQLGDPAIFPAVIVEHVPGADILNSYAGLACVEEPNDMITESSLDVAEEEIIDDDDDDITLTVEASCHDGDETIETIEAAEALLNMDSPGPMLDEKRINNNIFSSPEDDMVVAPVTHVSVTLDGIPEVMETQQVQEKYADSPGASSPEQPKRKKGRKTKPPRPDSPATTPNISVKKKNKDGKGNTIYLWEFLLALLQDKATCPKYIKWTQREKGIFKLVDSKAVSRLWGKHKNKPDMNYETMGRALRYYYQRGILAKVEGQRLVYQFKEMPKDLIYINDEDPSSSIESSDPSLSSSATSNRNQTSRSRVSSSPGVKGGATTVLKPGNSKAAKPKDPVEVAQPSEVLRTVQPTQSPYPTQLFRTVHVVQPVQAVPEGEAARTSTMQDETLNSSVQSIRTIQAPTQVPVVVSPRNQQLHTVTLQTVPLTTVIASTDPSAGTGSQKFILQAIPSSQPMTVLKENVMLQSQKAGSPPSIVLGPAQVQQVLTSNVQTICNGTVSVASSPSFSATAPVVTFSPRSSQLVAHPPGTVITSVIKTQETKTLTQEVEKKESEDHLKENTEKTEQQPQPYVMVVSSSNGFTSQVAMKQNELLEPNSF
Procedure, shortened: as §1

EHF = target: T5, EHF (Homo sapiens, UniProt Q9NZC4 1-300)
T5 sequence: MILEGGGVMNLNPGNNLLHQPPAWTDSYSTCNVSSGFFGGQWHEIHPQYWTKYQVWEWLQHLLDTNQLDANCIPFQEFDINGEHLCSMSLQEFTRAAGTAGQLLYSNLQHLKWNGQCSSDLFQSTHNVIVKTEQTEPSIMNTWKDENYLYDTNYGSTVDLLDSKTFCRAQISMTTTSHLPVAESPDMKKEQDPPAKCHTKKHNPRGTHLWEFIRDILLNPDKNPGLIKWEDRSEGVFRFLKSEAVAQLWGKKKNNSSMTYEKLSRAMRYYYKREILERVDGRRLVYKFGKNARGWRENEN
Procedure, shortened: as §1

SPI1 = SPI1 (Homo sapiens, UniProt P17947 1-270)
Procedure, shortened: as §1

SPIB = SPIB (Homo sapiens, UniProt Q01892 1-262)
SPIB, sequence (Q01892 whole entry): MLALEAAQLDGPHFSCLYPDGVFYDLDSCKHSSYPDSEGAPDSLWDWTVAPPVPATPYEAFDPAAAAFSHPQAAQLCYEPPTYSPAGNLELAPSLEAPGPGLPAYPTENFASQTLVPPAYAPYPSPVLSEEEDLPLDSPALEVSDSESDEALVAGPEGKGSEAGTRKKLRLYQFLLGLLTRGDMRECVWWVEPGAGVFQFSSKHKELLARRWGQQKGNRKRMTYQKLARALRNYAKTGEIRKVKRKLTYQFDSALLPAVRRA
Procedure, shortened: as §1

ELK3 = target: T6, ELK3 (Homo sapiens, UniProt P41970 1-407)
T6 sequence: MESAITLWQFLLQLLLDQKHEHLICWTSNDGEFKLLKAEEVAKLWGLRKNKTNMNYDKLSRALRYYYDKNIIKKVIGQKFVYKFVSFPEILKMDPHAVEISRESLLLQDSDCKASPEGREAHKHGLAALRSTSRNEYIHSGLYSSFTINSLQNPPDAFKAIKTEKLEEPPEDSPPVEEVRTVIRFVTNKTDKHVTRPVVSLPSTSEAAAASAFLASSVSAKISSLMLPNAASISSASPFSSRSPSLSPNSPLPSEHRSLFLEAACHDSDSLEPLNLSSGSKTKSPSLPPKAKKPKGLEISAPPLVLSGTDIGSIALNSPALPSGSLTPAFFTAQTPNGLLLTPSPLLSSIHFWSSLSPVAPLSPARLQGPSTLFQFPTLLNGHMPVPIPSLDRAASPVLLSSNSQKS
Procedure, shortened: as §1

FEV = target: T7, FEV (Homo sapiens, UniProt Q99581 1-238)
T7 sequence: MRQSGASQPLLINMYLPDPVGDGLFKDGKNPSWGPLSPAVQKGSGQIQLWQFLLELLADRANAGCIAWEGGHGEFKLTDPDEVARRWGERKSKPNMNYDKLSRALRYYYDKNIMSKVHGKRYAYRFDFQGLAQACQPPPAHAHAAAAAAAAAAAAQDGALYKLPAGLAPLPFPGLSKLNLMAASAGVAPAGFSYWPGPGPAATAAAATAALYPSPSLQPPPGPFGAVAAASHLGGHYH
Procedure, shortened: as §1

ETV5 = ETV5 (Homo sapiens, UniProt P41161 1-510)
ETV5, sequence (P41161 whole entry): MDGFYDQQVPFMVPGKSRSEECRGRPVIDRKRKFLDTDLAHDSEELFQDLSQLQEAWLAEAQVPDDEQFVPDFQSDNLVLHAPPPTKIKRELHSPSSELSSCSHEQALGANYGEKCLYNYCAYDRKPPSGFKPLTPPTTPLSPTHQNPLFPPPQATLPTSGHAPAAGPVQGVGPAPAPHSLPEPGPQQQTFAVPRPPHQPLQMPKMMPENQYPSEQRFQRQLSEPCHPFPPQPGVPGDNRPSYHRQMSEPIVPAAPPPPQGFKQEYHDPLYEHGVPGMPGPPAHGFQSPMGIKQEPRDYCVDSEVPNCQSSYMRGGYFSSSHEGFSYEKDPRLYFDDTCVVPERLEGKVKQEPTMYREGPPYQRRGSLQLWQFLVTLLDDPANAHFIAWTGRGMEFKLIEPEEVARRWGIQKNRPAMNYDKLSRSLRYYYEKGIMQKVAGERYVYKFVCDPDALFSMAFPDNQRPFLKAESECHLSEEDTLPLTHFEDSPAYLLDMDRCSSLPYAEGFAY
Procedure, shortened: as §1

SPIC = target: T8, SPIC (Homo sapiens, UniProt Q8N5J4 1-248)
T8 sequence: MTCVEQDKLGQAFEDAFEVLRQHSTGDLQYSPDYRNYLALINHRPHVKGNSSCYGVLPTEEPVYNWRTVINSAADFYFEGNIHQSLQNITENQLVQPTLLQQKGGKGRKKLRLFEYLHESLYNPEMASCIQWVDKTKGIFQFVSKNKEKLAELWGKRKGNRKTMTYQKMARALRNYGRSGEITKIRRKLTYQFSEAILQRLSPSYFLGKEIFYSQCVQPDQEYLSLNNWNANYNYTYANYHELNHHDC
Procedure, shortened: as §1

ELF4 = ELF4 (Homo sapiens, UniProt Q99607 1-663)
ELF4, sequence (Q99607 whole entry): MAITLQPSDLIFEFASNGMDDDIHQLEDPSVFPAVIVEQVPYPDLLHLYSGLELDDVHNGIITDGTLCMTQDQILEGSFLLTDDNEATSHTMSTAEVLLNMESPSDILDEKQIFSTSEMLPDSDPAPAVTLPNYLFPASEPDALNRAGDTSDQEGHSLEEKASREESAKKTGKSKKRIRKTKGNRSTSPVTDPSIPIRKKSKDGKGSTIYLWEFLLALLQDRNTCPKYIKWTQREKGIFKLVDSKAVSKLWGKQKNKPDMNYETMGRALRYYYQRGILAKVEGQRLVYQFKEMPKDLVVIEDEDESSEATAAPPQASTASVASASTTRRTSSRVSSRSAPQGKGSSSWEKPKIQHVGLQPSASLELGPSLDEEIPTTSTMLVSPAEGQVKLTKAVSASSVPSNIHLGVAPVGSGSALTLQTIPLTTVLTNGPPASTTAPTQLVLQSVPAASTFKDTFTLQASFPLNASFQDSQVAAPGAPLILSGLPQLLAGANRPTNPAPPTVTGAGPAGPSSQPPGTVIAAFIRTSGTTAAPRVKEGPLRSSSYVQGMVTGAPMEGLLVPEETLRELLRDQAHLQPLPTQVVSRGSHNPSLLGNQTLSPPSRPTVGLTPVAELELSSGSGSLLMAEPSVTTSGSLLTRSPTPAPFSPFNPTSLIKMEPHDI
Procedure, shortened: as §1

ELK4 = target: T9, ELK4 (Homo sapiens, UniProt P28324-2 1-405)
T9 sequence: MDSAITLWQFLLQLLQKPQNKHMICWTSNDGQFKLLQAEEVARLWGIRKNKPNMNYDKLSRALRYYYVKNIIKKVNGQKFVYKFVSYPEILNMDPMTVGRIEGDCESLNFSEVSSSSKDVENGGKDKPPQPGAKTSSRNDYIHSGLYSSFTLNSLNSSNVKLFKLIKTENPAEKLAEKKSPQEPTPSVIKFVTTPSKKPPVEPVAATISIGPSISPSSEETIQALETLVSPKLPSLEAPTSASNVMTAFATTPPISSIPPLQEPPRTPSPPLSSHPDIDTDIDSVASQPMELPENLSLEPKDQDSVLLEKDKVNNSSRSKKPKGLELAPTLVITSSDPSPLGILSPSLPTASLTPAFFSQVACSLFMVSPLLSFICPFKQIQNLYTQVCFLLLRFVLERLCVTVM
Procedure, shortened: as §1

ETV2 = target: T10, ETV2 (Homo sapiens, UniProt O00321 1-342)
T10 sequence: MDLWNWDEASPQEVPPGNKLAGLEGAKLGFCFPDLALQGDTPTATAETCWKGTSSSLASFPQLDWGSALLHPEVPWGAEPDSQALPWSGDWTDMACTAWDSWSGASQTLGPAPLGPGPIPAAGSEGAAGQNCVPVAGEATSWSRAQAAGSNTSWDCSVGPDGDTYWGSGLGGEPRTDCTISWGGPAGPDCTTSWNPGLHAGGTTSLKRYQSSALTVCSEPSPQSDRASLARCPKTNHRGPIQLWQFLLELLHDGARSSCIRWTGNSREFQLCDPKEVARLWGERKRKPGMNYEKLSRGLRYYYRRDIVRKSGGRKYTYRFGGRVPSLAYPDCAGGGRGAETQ
Procedure, shortened: as §1

ELF3 = target: T11, ELF3 (Homo sapiens, UniProt P78545 1-371)
T11 sequence: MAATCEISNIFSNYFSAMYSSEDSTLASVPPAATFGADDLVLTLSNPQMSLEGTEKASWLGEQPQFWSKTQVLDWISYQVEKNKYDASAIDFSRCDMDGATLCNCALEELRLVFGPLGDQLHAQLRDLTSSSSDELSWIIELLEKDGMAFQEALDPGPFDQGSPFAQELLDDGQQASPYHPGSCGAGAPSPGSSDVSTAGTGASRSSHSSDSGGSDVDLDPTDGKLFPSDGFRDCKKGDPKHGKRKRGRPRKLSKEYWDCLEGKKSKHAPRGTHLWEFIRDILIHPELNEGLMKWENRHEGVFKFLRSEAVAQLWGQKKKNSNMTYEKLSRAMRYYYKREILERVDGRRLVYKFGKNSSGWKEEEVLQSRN
Procedure, shortened: as §1

ETV1 = ETV1 (Homo sapiens, UniProt P50549 1-477)
ETV1, sequence (P50549 whole entry): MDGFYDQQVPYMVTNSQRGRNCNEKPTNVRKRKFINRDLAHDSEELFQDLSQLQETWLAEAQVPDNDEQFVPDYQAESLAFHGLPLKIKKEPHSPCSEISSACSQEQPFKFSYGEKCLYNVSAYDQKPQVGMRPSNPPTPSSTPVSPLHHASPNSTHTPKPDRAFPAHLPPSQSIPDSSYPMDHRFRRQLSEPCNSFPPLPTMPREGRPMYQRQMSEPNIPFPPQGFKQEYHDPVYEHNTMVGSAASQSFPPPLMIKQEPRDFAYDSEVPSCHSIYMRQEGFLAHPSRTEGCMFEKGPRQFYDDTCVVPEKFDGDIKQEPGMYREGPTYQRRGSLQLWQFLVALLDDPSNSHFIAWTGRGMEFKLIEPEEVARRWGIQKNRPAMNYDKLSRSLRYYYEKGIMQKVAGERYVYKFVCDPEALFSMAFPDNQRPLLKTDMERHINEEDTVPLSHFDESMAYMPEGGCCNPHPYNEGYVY
Procedure, shortened: as §1

Sequence | binding signal (FLI1) | binding signal (ELK1) | binding signal (GABPA) | binding signal (ERG) | binding signal (ELF1) | binding signal (EHF) | binding signal (SPI1) | binding signal (SPIB) | binding signal (ELK3) | binding signal (FEV) | binding signal (ETV5) | binding signal (SPIC) | binding signal (ELF4) | binding signal (ELK4) | binding signal (ETV2) | binding signal (ELF3) | binding signal (ETV1)
TGTCCA | 1.18 fold enrichment (6-mer frequency, TF over GST control) | 1.18 fold enrichment (6-mer frequency, TF over GST control) | 1.1 fold enrichment (6-mer frequency, TF over GST control) | 1.19 fold enrichment (6-mer frequency, TF over GST control) | 1.19 fold enrichment (6-mer frequency, TF over GST control) | 1.16 fold enrichment (6-mer frequency, TF over GST control) | 1.08 fold enrichment (6-mer frequency, TF over GST control) | 1.13 fold enrichment (6-mer frequency, TF over GST control) | 1.14 fold enrichment (6-mer frequency, TF over GST control) | 1.11 fold enrichment (6-mer frequency, TF over GST control) | 1.15 fold enrichment (6-mer frequency, TF over GST control) | 1.17 fold enrichment (6-mer frequency, TF over GST control) | 1.16 fold enrichment (6-mer frequency, TF over GST control) | 1.11 fold enrichment (6-mer frequency, TF over GST control) | 1.3 fold enrichment (6-mer frequency, TF over GST control) | 1.06 fold enrichment (6-mer frequency, TF over GST control) | 1.04 fold enrichment (6-mer frequency, TF over GST control)
GTCCCG | 1.29 fold enrichment (6-mer frequency, TF over GST control) | 1.2 fold enrichment (6-mer frequency, TF over GST control) | 1.21 fold enrichment (6-mer frequency, TF over GST control) | 1.22 fold enrichment (6-mer frequency, TF over GST control) | 1.24 fold enrichment (6-mer frequency, TF over GST control) | 1.2 fold enrichment (6-mer frequency, TF over GST control) | 1.21 fold enrichment (6-mer frequency, TF over GST control) | 1.32 fold enrichment (6-mer frequency, TF over GST control) | 1.26 fold enrichment (6-mer frequency, TF over GST control) | 1.24 fold enrichment (6-mer frequency, TF over GST control) | 1.19 fold enrichment (6-mer frequency, TF over GST control) | 1.23 fold enrichment (6-mer frequency, TF over GST control) | 1.17 fold enrichment (6-mer frequency, TF over GST control) | 1.23 fold enrichment (6-mer frequency, TF over GST control) | 1.06 fold enrichment (6-mer frequency, TF over GST control) | 1.26 fold enrichment (6-mer frequency, TF over GST control) | 1.27 fold enrichment (6-mer frequency, TF over GST control)

Reference: article PMC7862700, “An all-to-all approach to the identification of sequence-specific readers for epigenetic DNA modifications on cytosine”
